Several values for one entry are separate records, joined by “and”; a condition that tells them apart may be missing. Equal entries are not always repeated. Screen size: about 1,500 compounds; about 100 (6.7%) were called active. About 7% were inconclusive and are not listed. The sample holds actives, similar compounds and a random draw of the others, so the mix is not that of the screen. Values without a mark were called inactive. The call rests on the fitted dose curve; in most records, active means well fitted inhibition curve with a large enough effect; inconclusive means small, poorly fitted or top-dose-only effect, or effect the other way; inactive means flat fitted curve, though single readings scatter.
Target: Runt-related transcription factor 1 (Homo sapiens) + Core-binding factor subunit beta (Homo sapiens) (UniProt Q01196+Q13951)
Sequence (Q01196 whole entry, looked up): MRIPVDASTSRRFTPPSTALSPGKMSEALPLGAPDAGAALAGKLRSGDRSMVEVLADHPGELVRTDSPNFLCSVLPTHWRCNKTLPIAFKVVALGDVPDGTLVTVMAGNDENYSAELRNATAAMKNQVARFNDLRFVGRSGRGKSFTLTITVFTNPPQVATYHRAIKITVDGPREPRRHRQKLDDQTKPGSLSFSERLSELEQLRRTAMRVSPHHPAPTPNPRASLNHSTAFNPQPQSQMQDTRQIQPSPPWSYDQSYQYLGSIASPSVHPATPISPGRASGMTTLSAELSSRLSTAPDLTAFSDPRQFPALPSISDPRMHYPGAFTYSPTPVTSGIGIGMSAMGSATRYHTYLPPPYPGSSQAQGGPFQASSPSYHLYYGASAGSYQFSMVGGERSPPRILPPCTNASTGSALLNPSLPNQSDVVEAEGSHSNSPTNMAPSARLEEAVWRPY
Sequence (Q13951 whole entry, looked up): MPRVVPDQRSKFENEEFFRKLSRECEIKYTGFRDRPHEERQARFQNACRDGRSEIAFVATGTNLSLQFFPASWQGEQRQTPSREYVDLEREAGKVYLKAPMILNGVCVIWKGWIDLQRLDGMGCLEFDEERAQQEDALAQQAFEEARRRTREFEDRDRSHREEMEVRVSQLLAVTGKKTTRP
Experiment: qHTS Assay for Compounds Blocking the Interaction Between CBF-beta and RUNX1 for the Treatment of Acute Myeloid Leukemia: Hit Validation; further: nearly all actives have a fitted effect of over 60% in size
Details: AlphaScreen CBFb-His/RUNX1-biotin binding; series mostly up to 59.8 µM; activity, negative = inhibition: at the top concentration
Procedure, shortened: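 Compounds were added to a premixed CBF-beta-His/RUNX1-biotin complex (30 nM each, 20 min) for 15 min. Nickel and streptavidin AlphaScreen beads followed for 90 min at room temperature, with emission at 440 nm […].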
On the % scale 0 is the no-effect control and ±100 the full control effect; potency means the concentration at half of the fitted maximal effect.

Which “activity, negative = inhibition” value does the source give for CCOC(=O)N1CCC(NC(=O)CCCC(=O)O)CC1 here?
The value was 6.93%.

How did the Potency turn out when Nc1ccc(N)c(C(=O)O)c1 was run?
The Potency was 0.794 µM (active).

COc1cccc(NC(=O)C(=O)NCCc2ccc(F)cc2)c1 was tested. Which “activity, negative = inhibition” value did it give?
The value was 5.31%.

With COC(=O)CC1=C(C(=O)OC)[C@@H](c2ccccc2[N+](=O)[O-])C(C#N)=C(N)O1 as the compound, how does the “activity, negative = inhibition” value read?
Its value is 3.04%.

Cc1onc(-c2c(F)cccc2Cl)c1C(=O)N1CCSCC1 was tested. Which “activity, negative = inhibition” value did it give?
Its value is -1.82%.

Which “activity, negative = inhibition” value does the source give for Nc1nc(Nc2ccccc2)nc(NCCO)c1[N+](=O)[O-] here?
The value was -6.03%.

Which Potency does the source give for CCN(CC)c1ccc(/C=N/NC(=O)c2ccco2)c(O)c1 here?
The Potency was 31.6 µM (active).

How did the “activity, negative = inhibition” value turn out when Cc1c(C(=O)/C=C/N(C)C)nnn1-c1ccc(Cl)c(Cl)c1 was run?
The value was 4.52%.

How did the “activity, negative = inhibition” value turn out when COc1ccc(/C=N/NC(=O)Cn2ccnc2C)cc1OC was run?
The value was -9.74%.

For Cc1ccc(C(=O)/C=C/N(C)C)cn1, which “activity, negative = inhibition” value is on record?
The value was -6.06%.

With O=C(NN1C(=O)CSC1=S)C(=O)NN1C(=O)CSC1=S as the compound, how does the Potency read?
The Potency was 8.91 µM (active).

How did the “activity, negative = inhibition” value turn out when CCN(CCS(=O)(=O)c1ccc(Cl)cc1)C(=O)Nc1ccccc1 was run?
The value was -4.65%.

How did the “activity, negative = inhibition” value turn out when Cn1cnc(S(=O)(=O)Nc2ccc(OC(F)F)cc2)c1 was run?
Its value is 1.32%.

How did the “activity, negative = inhibition” value turn out when CCOC(=O)C1=C(C)NC(C)=C(C(=O)OCC)C1 was run?
The value was 0.11%.

With Cc1ccc(N2CC(c3nc4ccccc4n3C)CC2=O)cc1 (configuration not stated) as the compound, how does the “activity, negative = inhibition” value read?
The value was 0.961%.

For Cc1ccn(C)c(=N)c1, which “activity, negative = inhibition” value is on record?
The value was -1.05%.

Which “activity, negative = inhibition” value does the source give for CC(=O)Nc1nnc(CSCc2ccc(F)cc2)s1 here?
Its value is -1.58%.

With COC(=O)CC1C(=O)NC(C)=C1C(=O)OC (configuration not stated) as the compound, how does the “activity, negative = inhibition” value read?
The value was -12.4%.

COc1ccc(/C=N/NC(=O)c2ccco2)cc1OCc1ccccc1 was tested. Which “activity, negative = inhibition” value did it give?
Its value is -0.527%.

CC1=CC(=O)CC(C)(C)C1(O)/C=C/C(C)=C/C(=O)O (configuration not stated) was tested. Which “activity, negative = inhibition” value did it give?
Its value is -3.77%.

With CCOC(=O)CN1NC2(CCCCCC2)NC1=S as the compound, how does the “activity, negative = inhibition” value read?
Its value is -2.8%.

C/C(Cc1nnn(-c2cc(C)on2)n1)=N\O was tested. Which “activity, negative = inhibition” value did it give?
Its value is -0.472%.

How did the “activity, negative = inhibition” value turn out when CCOc1ccc(Nc2c3ccccc3nc3ccccc23)cc1 was run?
The value was -13%.

Which “activity, negative = inhibition” value does the source give for O=C(CN1CCCc2ccccc21)N1CCc2ccccc21 here?
Its value is 7.88%.

How did the “activity, negative = inhibition” value turn out when O=C(CC1NCCNC1=O)NC1Cc2ccccc2C1 (configuration not stated) was run?
The value was 9.2%.

Which “activity, negative = inhibition” value does the source give for O=C1CCCN1CCCNC(=S)Nc1ccccc1 here?
The value was -7.84%.

With Cc1cc(OCC(=O)c2cccc(C(F)(F)F)c2)n2cnnc2n1 as the compound, how does the “activity, negative = inhibition” value read?
The value was 1.34%.

For CCNC(=O)COC(=O)c1cc(S(=O)(=O)N2CCCCC2)ccc1C, which “activity, negative = inhibition” value is on record?
Its value is -10.6%.

O=S(=O)(c1ccc(C(F)(F)F)cc1)N1CCCN(c2ccc(C(F)(F)F)cn2)CC1 was tested. Which “activity, negative = inhibition” value did it give?
The value was -5.62%.

How did the Potency turn out when c1ccc(-c2ccccn2)nc1 was run?
The Potency was 7.94 µM (active).

How did the “activity, negative = inhibition” value turn out when CN(C)C(=O)Nc1ccccc1 was run?
Its value is -3.42%.

With Oc1ccc2ccccc2c1C=Nc1ccccc1 as the compound, how does the “activity, negative = inhibition” value read?
Its value is -2.72%.

With COc1ccccc1C1CCN(C(=O)c2cccs2)CC1 as the compound, how does the “activity, negative = inhibition” value read?
The value was 1.84%.

How did the “activity, negative = inhibition” value turn out when Cc1ccc(/C=N/N2CCN(c3ccccn3)CC2)o1 was run?
The value was -6.58%.

How did the Potency turn out when O=c1c(-c2cc(O)c(O)c(O)c2)coc2cc(O)c(O)c(O)c12 was run?
The Potency was 0.447 µM (active).

How did the “activity, negative = inhibition” value turn out when COc1ccc2c(C)cc(C)nc2n1 was run?
The value was 6.91%.

How did the “activity, negative = inhibition” value turn out when CC(C)(C)c1ccc(CCC2OCC(C[N+]3(C)CCOCC3)O2)cc1 (configuration not stated) was run?
The value was -2.73%.

How did the Potency turn out when Cc1cccc(NC(=S)N(CCN(C)C)C(C)c2ccccn2)c1 (configuration not stated) was run?
The Potency was 6.87 µM (active).

With CC(C)(C)OC(=O)N1CCCN(C(=O)Nc2ccccc2)CC1 as the compound, how does the “activity, negative = inhibition” value read?
Its value is 0.141%.

Which “activity, negative = inhibition” value does the source give for Cc1cc([N+](=O)[O-])nn1Cc1ccc(C(=O)N/N=C/c2ccc(N(C)C)cc2)cc1 here?
The value was -10.8%.

O=c1c(O)cccc2cc(O)c(O)c(O)c12 was tested. Which Potency did it give?
Its Potency is 447 nM (active) and 631 nM (active).

How did the “activity, negative = inhibition” value turn out when CSc1ccc(NC(=O)Nc2cc(C)ccn2)cc1 was run?
The value was -4.53%.

How did the “activity, negative = inhibition” value turn out when c1ccc(-c2ccc(-c3ccccn3)s2)nc1 was run?
The value was 3.74%.

Which Potency does the source give for O=[N+]([O-])c1ccc(O)c(/C=N/NC2=NS(=O)(=O)c3ccccc32)c1 here?
Its Potency is 2.82 µM (active).

With COc1ccc(NC(=O)CCC(=O)N/N=C/c2ccncc2)cc1 as the compound, how does the “activity, negative = inhibition” value read?
Its value is 4.92%.

How did the “activity, negative = inhibition” value turn out when CCOC(=O)c1c2c([nH]c(=S)c1C#N)CCCC2 was run?
The value was -3.85%.

With O=C(O)COCC(=O)N1CCN(C2c3ccccc3-c3ccccc32)CC1 as the compound, how does the “activity, negative = inhibition” value read?
Its value is -2.67%.

With COc1ccc(NC(=O)CSc2ccc(-c3ccccn3)nn2)cc1OC as the compound, how does the Potency read?
Its Potency is 4.47 µM (active).

Cc1onc(-c2c(F)cccc2Cl)c1C(=O)N=C(N)N1CC(C)OC(C)C1 (configuration not stated) was tested. Which “activity, negative = inhibition” value did it give?
The value was -0.719%.

O=C(O)c1cc2ccccc2cc1Nc1ccccc1 was tested. Which “activity, negative = inhibition” value did it give?
Its value is -13.1%.

With N#C/C(=C\c1ccc(OC(=O)c2ccccn2)cc1)C(N)=O as the compound, how does the Potency read?
The Potency was 4.34 µM (active).

How did the “activity, negative = inhibition” value turn out when COC(=O)c1ccc(S(=O)(=O)N(C2CCCCC2)C2CCCCC2)n1C was run?
The value was -5.96%.

With Cc1cc2nc(-c3ccccc3)cc(=O)n2[nH]1 as the compound, how does the “activity, negative = inhibition” value read?
The value was -8.72%.

How did the Potency turn out when Nc1c(C(=O)NCC2CCCO2)sc2nc3c(c(-c4ccco4)c12)CC/C3=C\c1ccco1 (configuration not stated) was run?
The Potency was 12.6 µM (active).

How did the Potency turn out when Nc1ccc2nc3c(=O)[nH]c(=S)[nH]c3nc2c1 was run?
Its Potency is 2.51 µM (active).

With O=C(O)C[C@@H]1C(=O)O[C@@H]2C(COC(=O)c3cc(O)c(O)c(O)c3)O[C@@H](OC(=O)c3cc(O)c(O)c(O)c3)[C@@H](OC(=O)c3cc(O)c(O)c4c3[C@H]1[C@H](O)C(=O)O4)[C@H]2OC(=O)c1cc(O)c(O)c(O)c1 (some centres not stated) as the compound, how does the Potency read?
Its Potency is 0.0316 µM (active).

For COC(=O)c1cccnc1Oc1ccccc1, which “activity, negative = inhibition” value is on record?
Its value is -13.6%.

From PubChem BioAssay AID504374 (National Center for Advancing Translational Sciences (NCATS), 2011)
